Several values for one entry are separate records, joined by “and”; a condition that tells them apart may be missing. Identical values can stand only once. About 83,000 compounds went through this panel and 20% of them were active in at least one assay; those are over-represented in the sample as a whole.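 The test compound was applied at a single concentration to cells in 96-well plates for 48 hours, and percent growth was recorded.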 Activity calls are given as the source filed them. Rule for the calls: active = growth percent below 10; inactive = the rest.
tested on: MDA-MB-468 breast; assay: NCI-60 one-dose screen, 48 h (100 = growth as untreated, 0 = no growth, -100 = all killed); settings: 10 µM unless noted

| Compound | growth |
| --- | --- |
| NC[C@H](O)c1ccc(O)c(O)c1 | 111% (inactive) |
| CCc1ccc(-c2cn3ccnc3c(-c3ccc4ncn(Cc5ccccc5)c4c3)n2)cc1 | 82.8% (inactive) |
| CC(C)(C)OC(=O)N1C/C(=C\c2ccccc2)C(=O)/C(=C/c2ccccc2)C1 | 112% (inactive) |
| CCCC(C)c1cc(Cc2cc(Cl)cc(Cl)c2O)c(O)c(Cc2cc(Cl)cc(Cl)c2O)c1 (stereo not given) | -1.2% (active) |
| Nc1c(C(=O)Nc2cccc3c2OCCO3)sc2nc3c(cc12)C(=O)CCC3 | 18.7% (inactive) |
| Cc1cc(Br)c2nsnc2c1[N+](=O)[O-] | -24.6% (active) |
| COc1c(B(O)O)cccc1-c1nc2ccc3[nH]ncc3c2c2c1CCCC2 | 34% (inactive) |
| Cc1cc(C)c(NC(=O)c2sc3nc4c(cc3c2N)CCCC4)c(C)c1 | 47.9% (inactive) |
| O=C(Nc1ccc(-n2cc(-c3ccncc3)c(-c3ccc(O)c(Cl)c3)n2)cc1)c1cc(Cl)cc(Cl)c1 | 50.6% (inactive) |
| COc1cc(/C=C/c2cc(/C=C/c3ccc(O)c(OC)c3)n(C(=O)c3ccccc3Br)n2)ccc1O | 2.97% (active) |
| COc1ccc(-c2csc(NC(=O)CN3CCN(c4cc5c(cc4F)c(=O)c(C(=O)O)cn5C4CC4)CC3)n2)cc1 | -0.675% (active) |
| CC(C)N=C1CCCC1C(=S)SSC(=S)C1CCCC1=NC(C)C (stereo not given) | 63.6% (inactive) |
| Nc1nc(-c2ccc(F)cc2)cc(-c2cnn(-c3ccccc3)n2)n1 | 104% (inactive) |
| CC1(C)C(=O)CC[C@]2(C)[C@H]3C(=O)C=C4[C@@H]5C[C@@](C)(C(=O)NCCNCCN)CC[C@]5(C)CC[C@@]4(C)[C@]3(C)CC[C@@H]12 | 114% (inactive) |
| Nc1ccc(O)c(C(=O)O)c1 | 73.1% (inactive) and 9.23% (active) and 98.8% (inactive) |
| CN1CCN(Cc2ccc(NC(=O)c3cncc(C#Cc4cnc5ccc(N6CCSCC6)nn45)c3)cc2C(F)(F)F)CC1 | -74.2% (active) |
| CCNC(=O)Oc1ccc(/C(=C(\C)c2ccc(Cl)cc2)c2ccc(OCCN(CC)CC)cc2)cc1 | 67.5% (inactive) |
| COc1ccc(-c2nnc(SCC(=O)c3ccc(Cl)cc3)o2)cc1 | 109% (inactive) |
| COc1cc(/C=C/C(=O)c2c(C)nc3ccccc3c2/C=C/c2ccccc2)cc(OC)c1OC | 7.7% (active) |
| COc1cc2cn3c4ccc(O)cc4nc(N)c3c2cc1OC | -32.3% (active) |

| Compound | growth |
| --- | --- |
| O=C(CSc1nnc(-c2cccs2)n1-c1ccccc1)Nc1ccc(F)cc1 | 88.7% (inactive) |
| C[C@]12CC[C@@H]3c4ccc(O)cc4C[C@@H](O)[C@H]3[C@@H]1CC[C@@H]2O | 98.1% (inactive) |
| O=C1C2CC=CCC2C(=O)N1CNc1ccc(Cl)cc1 (stereo not given) | 91% (inactive) |
| CCN1C(=O)N(CC)C2C1NN=c1s/c(=C3\C(=O)N(CCc4ccccc4)c4ccccc43)c(=O)n12 (stereo not given) | -11.3% (active) |
| SCc1ccc(CS)cc1 | 111% (inactive) |
| COc1ccc(/C(C)=N/NC(=O)CSc2nc3ccccc3c(=O)n2CCc2ccc(S(N)(=O)=O)cc2)cc1 | 33.8% (inactive) |
| COc1ncc(-c2ccc3nccc(C#CCCCCC(=O)NO)c3c2)cc1NS(=O)(=O)c1ccc(F)cc1F | -37.1% (active) |
| O=C(N/N=C/c1cc(Cl)ccc1O)c1ccccc1Nc1ccnc(C(F)(F)F)c1 | 12.8% (inactive) |
| CC(=O)O.CN1[CH-]N(Cc2ccc(C#N)cc2)c2ccccc21.[Ag+] | 97% (inactive) |
| COc1ccc(-n2c(/C=C/c3ccc(O)c(OC)c3)cc(/C=C/c3ccc(O)c(OC)c3)nc2=O)cc1 | 29% (inactive) |
| Cc1ccc2c(n1)C[C@H](C(C)(C)O)CC[C@H]2C | 108% (inactive) |
| COc1ccc(COc2cc3oc(=O)c4cc(C(C)O)ccc4c3cc2OC)cc1 (stereo not given) | 41% (inactive) |
| COC1OCC(O)C(O)C1O (stereo not given) | 100% (inactive) |
| CCCCCCCCCCC(=O)CCCCCCCCCC | 107% (inactive) |
| Fc1ccc2[nH]cc(-c3nc(-c4c[nH]c5c(Cl)nccc45)cs3)c2c1 | 9.87% (active) |
| c1c(-c2cc(C3CC3)[nH]n2)n[nH]c1C1CC1 | 95.4% (inactive) |
| NC(=S)N=Nc1c(O)c2ccccc2c2ccccc12 | 88.3% (inactive) |
| Clc1ccc2c(c1)N(C1CCCN(Cc3ccccc3)C1)c1ccccc1S2 (stereo not given) | 29.5% (inactive) |
| COc1ccc(-c2ccc(-c3ccc(-c4ccc(C(=N)N)cc4)s3)s2)cc1OC | -71.4% (active) |
| O=C(c1ccccc1)C1(Br)CCCCC1 | 90.3% (inactive) |

From PubChem BioAssay (NCI)
